Reference: the supplement of paper PMC3342239
Counter-ions that a name gives are not always drawn.

The molecules below were run on Saccharomyces cerevisiae (assay: fraction of cells in G1 phase (DNA content, flow cytometry); higher = more cells with unreplicated DNA (G1 delay)). Settings: temperature: 30 C; YPD; BY4741 PDR5+ SNQ2+; drug added to: actively dividing cells; 4.33 h.
Procedure: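 S. cerevisiae cultures in YPD at 30°C were treated with each drug of the Enzo FDA-approved library at 20 µg/ml (final µM given per drug). Cells were fixed after 6–7 h (S1) or 6 h (S2), or after 4.33 h for BY4741 (S3), then stained with SYTOX Green. %G1 is the Dean-Jett-Fox G1 peak area divided by the G1+G2/M peak areas, written as a fraction and averaged over at least two independent experiments. DMSO reference: mean ~0.49; >0.60 is called High G1 and <0.3876 Low G1. Scale: lower means mitotic delay.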
With `CCCCC(C#N)(Cn1cncn1)c1ccc(Cl)cc1` (stereo not given) [Myclobutanil] (69.2563 µM) the “fraction of cells in G1 phase” value was 0.536.

Same assay, conditions: temperature: 30 C; YPD; JTY2953 pdr5 snq2 (sensitized); drug added to: actively dividing cells; 6 h
For `CCCCC(C#N)(Cn1cncn1)c1ccc(Cl)cc1` (stereo not given) [Myclobutanil] (69.2563 µM), the “fraction of cells in G1 phase” value was 0.766.
`O=c1[nH]c2ccccc2n1C1CCN(CCCC(c2ccc(F)cc2)c2ccc(F)cc2)CC1` [Pimozide] (43.3313 µM) was tested, and the “fraction of cells in G1 phase” value was 0.344.

Same assay, conditions: temperature: 30 C; YPD; JTY2953 pdr5 snq2 (sensitized); drug added to: cultures diluted from stationary phase; 6-7 h
For `CC(NC(C)(C)C)C(=O)c1cccc(Cl)c1` (stereo not given) [Amfebutamone] (83.4211 µM), the “fraction of cells in G1 phase” value was 0.502.
For `Oc1ccc2c3c1O[C@H]1[C@@H](O)CC[C@@]4(O)[C@@H](C2)N(CC2CCC2)CC[C@]314` [Nalbuphine HCl] (55.9513 µM), the “fraction of cells in G1 phase” value was 0.469.
With `CCCCC(C#N)(Cn1cncn1)c1ccc(Cl)cc1` (stereo not given) [Myclobutanil] (69.2563 µM) the “fraction of cells in G1 phase” value was 0.667.
In the case of `CC[C@H](C)[C@H]1O[C@]2(C=C[C@@H]1C)C[C@@H]1C[C@@H](C/C=C(\C)[C@@H](O[C@H]3C[C@H](OC)[C@@H](O[C@H]4C[C@H](OC)[C@@H](O)[C@H](C)O4)[C@H](C)O3)[C@@H](C)/C=C/C=C3\CO[C@@H]4[C@H](O)C(C)=C[C@@H](C(=O)O1)[C@]34O)O2.CO[C@H]1C[C@H](O[C@H]2[C@H](C)O[C@@H](O[C@@H]3/C(C)=C/C[C@@H]4C[C@@H](C[C@]5(C=C[C@H](C)[C@@H](C(C)C)O5)O4)OC(=O)[C@@H]4C=C(C)[C@@H](O)[C@H]5OC/C(=C\C=C\[C@@H]3C)[C@]54O)C[C@@H]2OC)O[C@@H](C)[C@@H]1O` [Abamectin] (22.9069 µM), the “fraction of cells in G1 phase” value is reported as 0.516.
With `O=C(O)CCCc1ccc(N(CCCl)CCCl)cc1` [Chlorambucil] (65.7421 µM) the “fraction of cells in G1 phase” value was 0.456.
`CCC1(c2ccc(N)cc2)CCC(=O)NC1=O` (racemic) [Dl-aminoglutethimide] (86.1012 µM) was tested, and the “fraction of cells in G1 phase” value was 0.476.
In the case of `Oc1ccc2c3c1O[C@H]1c4[nH]c5ccccc5c4C[C@@]4(O)[C@@H](C2)N(CC2CC2)CC[C@]314` [Naltrindole HCl] (48.2499 µM), the “fraction of cells in G1 phase” value is reported as 0.504.
`COc1ccc2c(c1)[nH]c1c(C)nccc12` [Harmine] (94.227 µM) was tested, and the “fraction of cells in G1 phase” value was 0.474.
For `CC(C)C[C@H]1C(=O)N2CCC[C@H]2[C@]2(O)O[C@](NC(=O)[C@@H]3C=C4c5cccc6[nH]c(Br)c(c56)C[C@H]4N(C)C3)(C(C)C)C(=O)N12` [Bromocriptine mesylate] (30.5525 µM), the “fraction of cells in G1 phase” value was 0.529.
In the case of `O=C(CCCN1CCC2(CC1)C(=O)NCN2c1ccccc1)c1ccc(F)cc1` [Spiperone] (50.5713 µM), the “fraction of cells in G1 phase” value is reported as 0.484.
In the case of `COc1ccc(C(CN(C)C)C2(O)CCCCC2)cc1` (stereo not given) [Venlafaxine HCl] (72.0954 µM), the “fraction of cells in G1 phase” value is reported as 0.453.
In the case of `CC(C)(C)NCC(O)c1cc(Cl)c(N)c(Cl)c1` (stereo not given) [Clenbuterol] (72.1511 µM), the “fraction of cells in G1 phase” value is reported as 0.498.
With `CC(CCc1ccccc1)NC(C)C(O)c1ccc(O)cc1` (stereo not given) [Buphenine] (59.5415 µM) the “fraction of cells in G1 phase” value was 0.512.
With `COc1ccc2c(c1)[C@]13CCCC[C@@H]1[C@H](C2)N(C)CC3` [Dextromethorphan HBr] (73.6903 µM) the “fraction of cells in G1 phase” value was 0.503.
With `C=CCN1C[C@H](C(=O)N(CCCN(C)C)C(=O)NCC)C[C@@H]2c3cccc4[nH]cc(c34)C[C@H]21` [Cabergoline] (44.2853 µM) the “fraction of cells in G1 phase” value was 0.496.
For `COc1ccc(C(=O)c2c(C)n(CCN3CCOCC3)c3ccccc23)cc1` [Pravadoline] (52.8436 µM), the “fraction of cells in G1 phase” value was 0.594.
For `COc1ccc(CCN2CCC(Nc3nc4ccccc4n3Cc3ccc(F)cc3)CC2)cc1` [Astemizole] (43.6125 µM), the “fraction of cells in G1 phase” value was 0.501.
In the case of `N[C@@H]1C[C@H]1c1ccccc1.N[C@H]1C[C@@H]1c1ccccc1` [Tranylcypromine] (150.156 µM), the “fraction of cells in G1 phase” value is reported as 0.531.
For `C=CCN1CC[C@]23c4c5ccc(O)c4O[C@H]2C(=O)CC[C@@]3(O)[C@H]1C5` [Naloxone HCl] (61.0904 µM), the “fraction of cells in G1 phase” value was 0.488.
For `CN1C[C@H](C(=O)N[C@]2(C)O[C@@]3(O)[C@@H]4CCCN4C(=O)[C@H](Cc4ccccc4)N3C2=O)C=C2c3cccc4[nH]cc(c34)C[C@H]21` [Ergotamine D-tartrate] (34.3833 µM), the “fraction of cells in G1 phase” value was 0.499.
With `CC(C)CC(N(C)C)C1(c2ccc(Cl)cc2)CCC1` (stereo not given) [Sibutramine HCl] (71.4652 µM) the “fraction of cells in G1 phase” value was 0.516.
For `Oc1ccc2c3c1O[C@H]1c4oc5ccccc5c4C[C@@]4(O)[C@@H](C2)N(CC2CC2)CC[C@]314` [Naltriben methanesulfonate hydrate] (39.093 µM), the “fraction of cells in G1 phase” value was 0.45.
For `CC(C)[C@@]1(NC(=O)[C@@H]2C[C@@H]3c4cccc5[nH]cc(c45)C[C@H]3N(C)C2)O[C@@]2(O)[C@@H]3CCCN3C(=O)[C@H](Cc3ccccc3)N2C1=O` [Dihydroergocristine mesylate] (32.6932 µM), the “fraction of cells in G1 phase” value was 0.465.
In the case of `c1ccc2c(c1)OCC(C1=NCCN1)O2` (stereo not given) [Idazoxan] (97.9286 µM), the “fraction of cells in G1 phase” value is reported as 0.48.
In the case of `COc1cccc(C2(O)CCCCC2CN(C)C)c1` (stereo not given) [Tramadol HCl] (75.935 µM), the “fraction of cells in G1 phase” value is reported as 0.492.
With `CO[C@]12C[C@@H](COC(=O)c3cncc(Br)c3)CN(C)[C@@H]1Cc1cn(C)c3cccc2c13` [Nicergoline] (41.2884 µM) the “fraction of cells in G1 phase” value was 0.481.
With `CN1C[C@@H](NS(=O)(=O)N(C)C)C[C@@H]2c3cccc4c3c(cn4C)C[C@H]21` [Mesulergine HCl] (55.1728 µM) the “fraction of cells in G1 phase” value was 0.547.
With `Cc1cccc(C)c1NC1=NCCCS1` [Xylazine HCl] (90.7693 µM) the “fraction of cells in G1 phase” value was 0.506.
For `CN(C)C(=O)Oc1cccc([N+](C)(C)C)c1` [Neostigmine Br] (89.5666 µM), the “fraction of cells in G1 phase” value was 0.485.
With `CC[C@@H](CO)NC(=O)[C@@H]1C=C2c3cccc4c3c(cn4C)C[C@H]2N(C)C1` [Methysergide] (56.5822 µM) the “fraction of cells in G1 phase” value was 0.48.
For `CC(N)C(O)c1ccccc1` (stereo not given) [Phenylpropanolamine] (132.266 µM), the “fraction of cells in G1 phase” value was 0.466.
In the case of `O=C1CCCN1CC#CCN1CCCC1` [Oxotremorine sesquifumarate] (96.9509 µM), the “fraction of cells in G1 phase” value is reported as 0.542.
`CC[C@@H](C(N)=O)N1CCCC1=O` [Levetiracetam] (117.5 µM) was tested, and the “fraction of cells in G1 phase” value was 0.529.
For `CN1C[C@H](C(=O)N[C@]2(C)O[C@@]3(O)[C@@H]4CCCN4C(=O)[C@H](Cc4ccccc4)N3C2=O)C[C@@H]2c3cccc4[nH]cc(c34)C[C@H]21` [Dihydroergotamine mesylate] (34.2646 µM), the “fraction of cells in G1 phase” value was 0.527.
With `N[C@@H](Cc1ccc(N(CCCl)CCCl)cc1)C(=O)O` [Melphalan] (65.5294 µM) the “fraction of cells in G1 phase” value was 0.45.
In the case of `O=c1[nH]c2ccccc2n1C1CCN(CCCC(c2ccc(F)cc2)c2ccc(F)cc2)CC1` [Pimozide] (43.3313 µM), the “fraction of cells in G1 phase” value is reported as 0.85.
`CC(=O)O[C@H]1C[C@@H]2CC[C@@H]3[C@H](CCC4(C)[C@H]3C[C@H]([N+]3(C)CCCCC3)[C@@H]4OC(C)=O)C2(C)C[C@@H]1[N+]1(C)CCCCC1` (stereo not given in full) [Pancuronium Br] (34.9114 µM) was tested, and the “fraction of cells in G1 phase” value was 0.487.
